# Among all 5,500 compounds or so, about 2,000 (36%) were called active. Another 18% or so got no clear call; they are omitted. This is one part of the list. Values without a mark were called inactive. Rule as the data show it: active = normalized growth mostly below about 0.91 (no sharp cut-off); inconclusive = no clear call, values can overlap the other calls; inactive = mostly above about 0.92.
# Assay: chemical genetic growth profiling, strain panel (AID 1159580);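 also: tested at 20 µM; growth read once vehicle control cultures reached saturation at 30 °C; 1 = growth at the plate median or of vehicle wells; lower values mean less growth of the strain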
# Settings: growth OD
# [1] = S. cerevisiae deletion strains, locus YAL013W, strain DEP1, stronger effect = lower value
# [2] = S. cerevisiae deletion strains, locus YBR229C, strain ROT2, stronger effect = lower value
# [3] = S. cerevisiae deletion strains, locus YDL101C, strain DUN1, stronger effect = lower value
# [4] = S. cerevisiae deletion strains, locus YDR150W, strain NUM1, stronger effect = lower value
# [5] = S. cerevisiae deletion strains, locus YEL061C, strain CIN8, stronger effect = lower value
# [6] = S. cerevisiae deletion strains, locus YGR078C, strain PAC10, stronger effect = lower value
# [7] = S. cerevisiae deletion strains, locus YHR030C, strain SLT2, stronger effect = lower value
# [8] = S. cerevisiae deletion strains, locus YHR087W, strain rtc3, stronger effect = lower value
# [9] = S. cerevisiae deletion strains, locus YJR043C, strain POL32, stronger effect = lower value
# [10] = S. cerevisiae deletion strains, locus YJR075W, strain HOC1, stronger effect = lower value
# [11] = S. cerevisiae deletion strains, locus YLR039C, strain RIC1, stronger effect = lower value
# [12] = S. cerevisiae deletion strains, locus YLR058C, strain SHM2 (second series), stronger effect = lower value
# [13] = S. cerevisiae deletion strains, locus YLR085C, strain ARP6, stronger effect = lower value
# [14] = S. cerevisiae deletion strains, locus YLR262C, strain YPT6, stronger effect = lower value
# [15] = S. cerevisiae deletion strains, locus YML094W, strain GIM5, stronger effect = lower value
# [16] = S. cerevisiae deletion strains, locus YMR219W, strain ESC1, stronger effect = lower value
# [17] = S. cerevisiae deletion strains, locus YMR263W, strain SAP30, stronger effect = lower value
# [18] = S. cerevisiae deletion strains, locus YNL153C, strain GIM3, stronger effect = lower value
# [19] = S. cerevisiae deletion strains, locus YNL298W, strain CLA4 (second series), stronger effect = lower value
# [20] = S. cerevisiae deletion strains, locus YNL322C, strain KRE1, stronger effect = lower value
# [21] = S. cerevisiae deletion strains, locus YNR030W, strain Alg12, stronger effect = lower value
# [22] = S. cerevisiae deletion strains, locus YOL006C, strain TOP1, stronger effect = lower value
# [23] = S. cerevisiae deletion strains, locus YPL055C, strain LGE1, stronger effect = lower value
# [24] = S. cerevisiae deletion strains, locus YPL241C, strain CIN2, stronger effect = lower value
# [25] = S. cerevisiae deletion strains, locus YPR135W, strain CTF4, stronger effect = lower value
# [26] = S. cerevisiae strains, strain wild type, stronger effect = lower value
compound,measurement,setting,value
Nc1ccc(-n2nc(C(F)(F)F)cc2C(F)(F)F)cc1,normalized growth,[1],1
same,normalized growth,[2],0.986
same,normalized growth,[3],1
same,normalized growth,[4],0.902
same,normalized growth,[5],0.998
same,normalized growth,[6],1.01
same,normalized growth,"S. cerevisiae deletion strains, locus YGR229C, strain SMI1, stronger effect = lower value",0.99
same,normalized growth,[7],0.661 (active)
same,normalized growth,[8],1.01
same,normalized growth,[9],0.992
same,normalized growth,[10],0.938
same,normalized growth,[11],0.842
same,normalized growth,[12],0.975
same,normalized growth,[13],0.603 (active)
same,normalized growth,[14],0.904
same,normalized growth,[15],0.975
same,normalized growth,[16],0.986
same,normalized growth,[17],0.963
same,normalized growth,[18],1
same,normalized growth,[19],0.855
same,normalized growth,[20],0.969
same,normalized growth,[21],0.951
same,normalized growth,[22],0.866
same,normalized growth,[23],0.929
same,normalized growth,[24],0.825 (active)
same,normalized growth,[25],0.694
same,normalized growth,[26],0.974
O=C(O)/C=C/C(=O)Nc1ccc(-n2nc(C(F)(F)F)cc2C(F)(F)F)cc1,normalized growth,[1],0.987
same,normalized growth,[2],1
same,normalized growth,"S. cerevisiae deletion strains, locus YCL061C, strain MRC1, stronger effect = lower value",1.01
same,normalized growth,[3],0.97
same,normalized growth,"S. cerevisiae deletion strains, locus YDL134C, strain PPH21, stronger effect = lower value",1.02
same,normalized growth,[4],0.992
same,normalized growth,[5],1.03
same,normalized growth,[6],1.01
same,normalized growth,[7],1.11
same,normalized growth,[8],0.995
same,normalized growth,"S. cerevisiae deletion strains, locus YJL187C, strain SWE1, stronger effect = lower value",1.01
same,normalized growth,[9],1
same,normalized growth,[10],1.08
same,normalized growth,"S. cerevisiae deletion strains, locus YKL190W, strain CNB1, stronger effect = lower value",1.02
same,normalized growth,[11],1.04
same,normalized growth,[12],1.02
same,normalized growth,[13],1.07
same,normalized growth,[14],1.03
same,normalized growth,[15],1.02
same,normalized growth,[16],1.01
same,normalized growth,[17],1.02
same,normalized growth,"S. cerevisiae deletion strains, locus YMR307W, strain GAS1, stronger effect = lower value",1.14
same,normalized growth,"S. cerevisiae deletion strains, locus YNL128W, strain TEP1, stronger effect = lower value",1.02
same,normalized growth,[18],0.989
same,normalized growth,[19],1.05
same,normalized growth,[20],1
same,normalized growth,[21],1.02
same,normalized growth,[22],1.09
same,normalized growth,[23],1
same,normalized growth,[24],1.01
same,normalized growth,[25],1.06
same,normalized growth,[26],1.02

# Reference: PubChem BioAssay AID1159580 (chemical genetic matrix, 2015)
